Values joined by “and” are separate entries in the source; they are usually repeats but may differ in a detail not shown here. Equal entries are not always repeated. Results filed as inconclusive are left out. Some compounds were tested as several samples or in several runs, with calls that do not always agree. Active and inactive are the calls of the source. The calls were made as follows, unless noted: active = hit-call score of the fitted dose curve at least 0.9, where 1 is the maximum; inconclusive = response in the unintended direction; inactive = score below 0.9.
Columns and labels:
[1] = read-out: Thyroid Hormone Responsive (THRSP), THRSP (gene 7069); test: LTEA_HepaRG_THRSP: Life Technologies and Expression Analysis (LTEA) Assay for Thyroid Hormone Responsive (THRSP) using HepaRG (AID 2283536; active = hit-call score of the fitted dose curve at least 0.9, where 1 is the maximum; inactive = score below 0.9); conditions: mRNA level, 48 h; actives raise or lower the signal
Outline: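 Differentiated human HepaRG cells were exposed in duplicate for 48 h in serum-free induction medium to eight concentrations (top 100 uM, half-log steps, 0.5% DMSO). Expression was quantified by TaqMan qRT-PCR, normalized to ACTB, GAPDH and POLR2A, with bidirectional fitting against DMSO.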

[2] = read-out: UDP glucuronosyltransferase (UGT1A1), UGT1A1 (gene 54658); test: LTEA_HepaRG_UGT1A1: Life Technologies and Expression Analysis (LTEA) Assay for UDP glucuronosyltransferase (UGT1A1) using HepaRG (AID 2283538; active = hit-call score of the fitted dose curve at least 0.9, where 1 is the maximum; inactive = score below 0.9); conditions: mRNA level, 48 h; actives raise or lower the signal
Outline: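 Human liver HepaRG cultures receive test chemical for 48 h, up to 100 uM in 0.5% DMSO, with phenobarbital induction controls. UGT1A1 mRNA is measured by qRT-PCR and normalized to ACTB, GAPDH and POLR2A.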

[3] = read-out: UDP glucuronosyltransferase (UGT1A6), UGT1A6 (gene 54578); test: LTEA_HepaRG_UGT1A6: Life Technologies and Expression Analysis (LTEA) Assay for UDP glucuronosyltransferase (UGT1A6) using HepaRG (AID 2283539; active = hit-call score of the fitted dose curve at least 0.9, where 1 is the maximum; inactive = score below 0.9); conditions: mRNA level, 48 h; actives raise or lower the signal
Outline: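 Expression was quantified by TaqMan qRT-PCR on Fluidigm arrays with ACTB/GAPDH/POLR2A normalization and bidirectional fitting against 0.5% DMSO. HepaRG cells (~100,000/well) were treated in duplicate for 48 h at eight half-log concentrations up to 100 uM in serum-free induction medium.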

[4] = read-out: X-box binding protein 1 (XBP1), XBP1 (gene 7494); test: LTEA_HepaRG_XBP1: Life Technologies and Expression Analysis (LTEA) Assay for X-box binding protein 1 (XBP1) using HepaRG (AID 2283540; active = hit-call score of the fitted dose curve at least 0.9, where 1 is the maximum; inactive = score below 0.9); conditions: mRNA level, 48 h; actives raise or lower the signal
Outline: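 XBP1 transcript by qRT-PCR (housekeeping-normalized: ACTB, GAPDH, POLR2A) after 48 h chemical treatment of HepaRG cells, 8-point half-log series topping at 100 uM, vehicle 0.5% DMSO. Gain and loss of signal fitted relative to DMSO.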

[5] = LTEA_HepaRG_LDH_cytotoxicity: Cytotoxicity Assessment in the Life Technologies and Expression Analysis (LTEA) Assay (AID 2283563);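 as to AC50: LDH activity released into spent culture medium as a marker of cell death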
Outline: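 LDH release into culture medium read after 48 h chemical treatment of HepaRG cells. Duplicate wells, eight-point half-log series topping at 100 uM, 0.5% DMSO vehicle and baseline.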

[6] = ATG_XTT_Cytotoxicity: Cytotoxicity Assessment in the Attagene TRANS-FACTORIAL HepG2 Assay (AID 2283584);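 as to AC50: cells exposed to compound for 24 h before reading; active means loss of viability signal versus DMSO baseline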
Outline: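 Viability endpoint from XTT after 24 h chemical exposure of reporter-transfected human HepG2 liver cells; signal loss fitted relative to DMSO negative control.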

[7] = Tanguay_ZF_120hpf_MORT_legacy: (Legacy) Oregon State University Tanguay Lab 120 Hour Post-fertilization zebrafish Assay for Mortality (AID 2283633);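 as to AC50: fitted as increase in binary mortality versus DMSO negative control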
Outline: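 Static waterborne exposure from 6 to 120 hpf at 28C of single dechorionated wild-type (5D) embryos per well, 0.64% DMSO final. Death recorded present/absent by brightfield at 24 and 120 hpf.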

[8] = Tanguay_ZF_120hpf_YSE_legacy: (Legacy) Oregon State University Tanguay Lab 120 Hour Post-fertilization zebrafish Assay for Yolk Sac Edema (AID 2283634)
Outline: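 Presence or absence of yolk sac edema was recorded at 120 hpf in surviving larvae. These were wild-type Tropical 5D embryos, chorion removed at 4 hpf, held in static exposure at 28C from 6 hpf with 0.64% DMSO vehicle.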

[9] = Tanguay_ZF_120hpf_AXIS_legacy: (Legacy) Oregon State University Tanguay Lab 120 Hour Post-fertilization zebrafish Assay for Body Axis Malformation (AID 2283635)
Outline: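 Binary scoring of axis defects at 120 hpf under brightfield, fitted positive versus DMSO. Tropical 5D embryos, chorion removed by pronase at 4 hpf, were singly exposed in sealed, dark plates at 28C from 6 hpf; DMSO 0.64% final.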

[10] = Tanguay_ZF_120hpf_EYE_legacy: (Legacy) Oregon State University Tanguay Lab 120 Hour Post-fertilization zebrafish Assay for Eye Malformation (AID 2283636);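 also: binary presence or absence of eye malformation scored by brightfield in 120 hpf larvae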
Outline: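 Dechorionated wild-type Tropical 5D zebrafish embryos were exposed statically from 6 hpf, one per well, to 120 hpf at 28C in sealed, foil-covered plates with 0.64% DMSO. Eye malformation was scored present/absent by brightfield microscopy against DMSO controls.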

[11] = read-out: Cellular tumor antigen p53 (Homo sapiens) (UniProt P04637); test: LTEA_HepaRG_TP53: Life Technologies and Expression Analysis (LTEA) Assay for Tumor Protein P53 (TP53) using HepaRG (AID 2283537; active = hit-call score of the fitted dose curve at least 0.9, where 1 is the maximum; inactive = score below 0.9); conditions: mRNA level, 48 h; actives raise or lower the signal
Outline: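 Differentiated HepaRG cells in serum-free induction medium exposed 48 h in duplicate to 8 half-log concentrations, top 100 uM, 0.5% DMSO. TP53 mRNA by TaqMan qRT-PCR (Fluidigm), normalized to ACTB, GAPDH, POLR2A; fitted bidirectionally versus DMSO.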

[12] = TOX21_p53_BLA_p2_viability: Viability Assessment in the Tox21 HCT-116 p53 Agonism Beta-lactamase Assay, Phase 2 (AID 2283591);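 also: compound exposure lasted 16 h at 37 °C; actives lower the ATP signal meaning cytotoxicity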
Outline: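 HCT-116 p53-bla cells (4000/well) rested 5 h at 37C, then received compounds in DMSO (217-fold dilution) for 16 h at 37C, 5% CO2. After the CCF4 read, CellTiter-Glo was added; ATP luminescence was read after 30 min at room temperature.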

[13] = target: Cellular tumor antigen p53 (Homo sapiens) (UniProt P04637); test: TOX21_p53_BLA_p2_ratio: Tox21 HCT-116 p53 Agonism Beta-lactamase Assay, Ratio, Phase 2 (AID 2283592)
Sequence of Cellular tumor antigen p53 (Homo sapiens) (P04637 whole entry, looked up): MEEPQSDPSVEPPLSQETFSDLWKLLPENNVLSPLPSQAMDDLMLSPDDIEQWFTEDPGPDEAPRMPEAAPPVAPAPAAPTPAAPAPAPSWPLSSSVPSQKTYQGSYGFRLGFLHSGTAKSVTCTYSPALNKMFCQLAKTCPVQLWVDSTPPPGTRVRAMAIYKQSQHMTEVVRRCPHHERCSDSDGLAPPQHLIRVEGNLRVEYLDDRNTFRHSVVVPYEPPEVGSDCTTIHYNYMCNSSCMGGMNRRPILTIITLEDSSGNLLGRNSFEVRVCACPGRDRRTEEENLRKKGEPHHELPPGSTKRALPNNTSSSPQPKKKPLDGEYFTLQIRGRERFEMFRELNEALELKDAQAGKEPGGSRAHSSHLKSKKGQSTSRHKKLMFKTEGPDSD
Outline: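 Gain-of-signal p53 agonism was scored from the beta-lactamase FRET ratio (460/530 nm, 405 nm excitation) in HCT116 cells treated 16 h at 37C, 5% CO2, with DMSO serving as negative control and baseline.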

[14] = TOX21_p53_BLA_p3_viability: Viability Assessment in the Tox21 HCT-116 p53 Agonism Beta-lactamase Assay, Phase 3 (AID 2283593);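 also: cells exposed to compound for 16 h before reading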
Outline: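 HCT-116 cells (4000/well) rested 5 h at 37C, then got DMSO compounds by pin tool (217-fold dilution) for 16 h at 37C, 5% CO2. After the bla read, CellTiter-Glo was added and luminescence read at 30 min, room temperature.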

[15] = target: Cellular tumor antigen p53 (Homo sapiens) (UniProt P04637); test: TOX21_p53_BLA_p3_ratio: Tox21 HCT-116 p53 Agonism Beta-lactamase Assay, Ratio, Phase 3 (AID 2283596)
Outline: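 HCT116 p53-bla cells (4000/well) given compound in DMSO (217-fold dilution) after 5 h, incubated 16 h at 37C. CCF4-AM substrate 2 h at room temperature; 460/530 nm emission ratio, gain fitted against DMSO.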

[16] = TOX21_p53_BLA_p4_viability: Viability Assessment in the Tox21 HCT-116 p53 Agonism Beta-lactamase Assay, Phase 4 (AID 2283597);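 also: hits lower the luminescence signal meaning cytotoxicity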
Outline: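 Following a 16 h exposure at 37C, the treated HCT116 wells were first read for the FRET ratio. They were then lysed with CellTiter-Glo, and ATP luminescence was recorded after 30 min at room temperature.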

[17] = target: Cellular tumor antigen p53 (Homo sapiens) (UniProt P04637); test: TOX21_p53_BLA_p5_ratio: Tox21 HCT-116 p53 Agonism Beta-lactamase Assay, Ratio, Phase 5 (AID 2283599)
Outline: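 HCT-116 cells carrying a p53-inducible beta-lactamase reporter were seeded at 4000 cells/well and dosed after 5 h with compound in DMSO (217-fold dilution). After 16 h at 37C, CCF4-AM substrate was added for 2 h, and the 460/530 nm emission ratio was scored as gain-of-signal versus DMSO.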

[18] = TOX21_p53_BLA_p5_viability: Viability Assessment in the Tox21 HCT-116 p53 Agonism Beta-lactamase Assay, Phase 5 (AID 2283600)
Outline: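 After the 460/530 nm beta-lactamase measurement, the wells received an ATP-detection luciferase reagent; signal was read 30 min later at RT. Compound treatment lasted 16 h on cells pre-incubated 5 h post-seeding.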

[19] = target: Cellular tumor antigen p53 (Homo sapiens) (UniProt P04637); test: TOX21_p53_BLA_p4_ratio: Tox21 HCT-116 p53 Agonism Beta-lactamase Assay, Ratio, Phase 4 (AID 2283601)
Outline: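 HCT116 cells carrying an inducible beta-lactamase reporter were plated at 4000 cells/well, rested 5 h, then exposed to compounds in DMSO (217-fold dilution) for 16 h at 37C. CCF4-AM substrate was loaded 2 h at room temperature; 460/530 nm emission ratio scored gain-of-signal versus DMSO.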

[20] = Tanguay_ZF_120hpf_SNOU_legacy: (Legacy) Oregon State University Tanguay Lab 120 Hour Post-fertilization zebrafish Assay for Snout Malformation (AID 2283637)
Outline: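 Tropical 5D wild-type zebrafish embryos, dechorionated with pronase at 4 hpf, were exposed singly from 6 hpf to 120 hpf statically at 28C in 0.64% DMSO. Snout malformation was scored present/absent by brightfield microscopy, fitted against DMSO.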

Measured: AC50

CCCCCCCCCCCCCCCCO
inactive: [1] | [2] | [3] | [4] | [5] | [6] | [7] | [8] | [9] | [10]

NCCOCCOCCN
not listed: [3] | [10] | [20]
inactive: all other assays above

CC(C)(O)c1ccc(CNC(=O)c2cccnc2Oc2ccc(F)cc2)cc1
active: [2] 4.71 µM
not listed: [3] | [6] | [12] | [17] | [19] | [20]
inactive: all other assays above

C=CCc1ccc(OC)c(OC)c1
not listed: [3] | [6] | [7] | [16] | [20]
inactive: all other assays above

CO[C@@H]1COCC[C@@H]1N[C@@H]1CC[C@@](C(=O)N2CCc3ncc(C(F)(F)F)cc3C2)(C(C)C)C1
not listed: [3] | [6] | [13] | [15] | [16] | [17] | [19]
inactive: all other assays above

CCCC[C@H]1CN(CC2CCOCC2)C(=O)OC12CCN(C1(C)CCN(C(=O)c3c(C)ncnc3C)CC1)CC2
not listed: [3] | [12] | [20]
inactive: all other assays above

CS(=O)(=O)c1ccc([C@@H](C[C@H]2CCC(=O)C2)C(=O)Nc2cnccn2)cc1Cl
active: [1] 27.2 µM | [11] 1.09 µM | [4] 1.33 µM
not listed: [3] | [13] | [16] | [17] | [20]
inactive: all other assays above

O=C1c2c(O)cccc2Cc2cccc(O)c21
not listed: [3] | [20]
inactive: all other assays above

O=C(O)CN(CC(=O)O)CC(=O)O
not listed: [3] | [16]
inactive: all other assays above

Nc1nc(Cl)nc2c1ncn2[C@H]1C[C@H](O)[C@@H](CO)O1
active: [1] 0.888 µM | [2] 1.66 µM | [4] 1.56 µM | [5] 8.62 µM | [13] 271 nM and 790 nM | [15] 468 nM and 960 nM | [17] 455 nM and 793 nM | [19] 244 nM and 886 nM
not listed: [3] | [20]
inactive: all other assays above

CCN(CC)CCOc1ccc(C(=C(Cl)c2ccccc2)c2ccccc2)cc1
active: [2] 80.1 µM | [3] 56.6 µM | [5] 62.5 µM | [6] 28 µM [middle of 5 runs] | [7] 26.9 µM
inactive: [1] | [4] | [8] | [9] | [10]

CC(C)COC(=O)CCCCC(=O)OCC(C)C
inactive: [1] | [2] | [3] | [4] | [5] | [6] | [7] | [8] | [9] | [10]

CN(C)CCCN1c2ccccc2Sc2ccc(Cl)cc21
active: [1] 15.8 µM | [5] 38.4 µM | [6] 43.2 µM | [12] 73.4 µM | [13] 6.66 µM | [16] 36.8 µM and 73.4 µM | [18] 77.8 µM | [19] 20.6 µM | [7] 16.3 µM
inactive: [11] | [2] | [4] | [13] | [14] | [15] | [17] | [19] | [8] | [9] | [10]

NC=O
inactive: [1] | [2] | [3] | [4] | [5] | [6] | [7] | [8] | [9] | [10] | [20]

O=C(Oc1ccccc1)c1cccc(C(=O)Oc2ccccc2)c1
inactive: [1] | [2] | [3] | [4] | [5] | [6] | [7] | [8] | [9] | [10] | [20]

Cc1c(C)c2c(c(C)c1O)CCC(C)(COc1ccc(CC3SC(=O)NC3=O)cc1)O2 (stereo unspecified)
inactive: [11] | [2] | [4] | [18] | [7] | [8] | [9] | [10] | [20]
active: [1] 27.1 µM | [5] 76.3 µM | [12] 74.4 µM and 37.1 µM | [13] 15.4 µM and 28.5 µM | [14] 73.8 µM | [15] 28.1 µM and 26 µM | [16] 66.4 µM and 34.8 µM | [17] 56.1 µM and 34.1 µM | [18] 87 µM | [19] 76 µM and 35.5 µM
